# From paper PMC7862700, “An all-to-all approach to the identification of sequence-specific readers for epigenetic DNA modifications on cytosine”
# Tests used:
# Assay in all cases: DAPPL (digital affinity profiling via proximity ligation, sequencing); 10 mM Tris-HCl pH 7.5, 50 mM NaCl, 1 mM DTT, 4% glycerol, room temperature, 30 min; GST-TFs on glutathione beads, 16-mer random dsDNA library, 0.1% formaldehyde crosslink after washing; high values mean tight binding
# [1] = biological target: T1, FLI1 (Homo sapiens, UniProt Q01543 1-452); details: protein: recombinant; tags: N-terminal GST; dsDNA, one strand shown
# T1 sequence: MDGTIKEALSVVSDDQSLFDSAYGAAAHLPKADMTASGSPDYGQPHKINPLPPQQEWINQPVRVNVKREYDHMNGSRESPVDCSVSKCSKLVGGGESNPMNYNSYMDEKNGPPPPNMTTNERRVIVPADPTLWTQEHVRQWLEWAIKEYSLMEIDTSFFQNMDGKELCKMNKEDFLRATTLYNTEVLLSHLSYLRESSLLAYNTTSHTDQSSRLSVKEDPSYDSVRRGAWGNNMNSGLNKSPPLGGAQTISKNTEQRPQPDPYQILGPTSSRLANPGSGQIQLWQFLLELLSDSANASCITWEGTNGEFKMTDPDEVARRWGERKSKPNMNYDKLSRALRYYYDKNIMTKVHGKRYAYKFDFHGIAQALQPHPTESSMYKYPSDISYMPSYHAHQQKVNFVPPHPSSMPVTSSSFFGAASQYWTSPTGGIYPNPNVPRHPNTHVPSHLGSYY
# Outline: (§1)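 Sequencing on an Illumina NextSeq500 followed washing, crosslinking with 0.1% formaldehyde, proximity ligation (BsaI/T4 ligase, 1 h, 37 °C) and PCR amplification of pools that had been incubated for 30 min at room temperature with 200 nmole of a random double-stranded 16-mer DNA library in Tris/NaCl/DTT/glycerol buffer. Each pool held DNA-barcoded human transcription factors, expressed in yeast as GST fusions and captured on glutathione beads, plus a tag-only sample. Binding signal is a hexamer's read frequency for a factor divided by its frequency in the tag-only sample.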
# [2] = biological target: T2, ELK1 (Homo sapiens, UniProt P19419 1-428); details: protein: recombinant; tags: N-terminal GST; dsDNA, one strand shown
# T2 sequence: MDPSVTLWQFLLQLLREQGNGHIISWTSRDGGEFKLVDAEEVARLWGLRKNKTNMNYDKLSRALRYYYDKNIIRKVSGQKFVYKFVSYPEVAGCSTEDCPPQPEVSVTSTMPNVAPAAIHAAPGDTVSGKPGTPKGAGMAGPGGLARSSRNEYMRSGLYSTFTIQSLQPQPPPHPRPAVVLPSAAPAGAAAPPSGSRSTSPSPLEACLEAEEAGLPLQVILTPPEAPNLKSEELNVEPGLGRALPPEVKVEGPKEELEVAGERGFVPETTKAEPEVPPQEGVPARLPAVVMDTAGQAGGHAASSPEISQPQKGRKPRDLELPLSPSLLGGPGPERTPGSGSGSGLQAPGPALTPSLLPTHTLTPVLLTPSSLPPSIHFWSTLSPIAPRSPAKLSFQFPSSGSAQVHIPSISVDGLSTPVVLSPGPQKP
# Outline: as §1
# [3] = biological target: T3, GABPA (Homo sapiens, UniProt Q06546 1-454); details: protein: recombinant; tags: N-terminal GST; dsDNA, one strand shown
# T3 sequence: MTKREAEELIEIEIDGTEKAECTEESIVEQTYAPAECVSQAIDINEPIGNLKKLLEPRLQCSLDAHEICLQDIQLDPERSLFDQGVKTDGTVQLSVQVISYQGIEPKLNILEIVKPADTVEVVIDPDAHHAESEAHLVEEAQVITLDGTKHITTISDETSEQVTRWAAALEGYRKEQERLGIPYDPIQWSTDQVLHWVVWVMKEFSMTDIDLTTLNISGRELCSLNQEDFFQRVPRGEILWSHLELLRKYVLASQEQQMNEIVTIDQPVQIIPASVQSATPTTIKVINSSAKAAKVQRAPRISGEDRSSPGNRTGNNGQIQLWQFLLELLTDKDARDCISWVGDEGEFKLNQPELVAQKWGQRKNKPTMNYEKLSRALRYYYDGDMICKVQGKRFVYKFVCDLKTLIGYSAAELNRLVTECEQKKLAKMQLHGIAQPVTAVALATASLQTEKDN
# Outline: as §1
# [4] = biological target: T4, ERG (Homo sapiens, UniProt P11308 1-479); details: protein: recombinant; tags: N-terminal GST; dsDNA, one strand shown
# T4 sequence: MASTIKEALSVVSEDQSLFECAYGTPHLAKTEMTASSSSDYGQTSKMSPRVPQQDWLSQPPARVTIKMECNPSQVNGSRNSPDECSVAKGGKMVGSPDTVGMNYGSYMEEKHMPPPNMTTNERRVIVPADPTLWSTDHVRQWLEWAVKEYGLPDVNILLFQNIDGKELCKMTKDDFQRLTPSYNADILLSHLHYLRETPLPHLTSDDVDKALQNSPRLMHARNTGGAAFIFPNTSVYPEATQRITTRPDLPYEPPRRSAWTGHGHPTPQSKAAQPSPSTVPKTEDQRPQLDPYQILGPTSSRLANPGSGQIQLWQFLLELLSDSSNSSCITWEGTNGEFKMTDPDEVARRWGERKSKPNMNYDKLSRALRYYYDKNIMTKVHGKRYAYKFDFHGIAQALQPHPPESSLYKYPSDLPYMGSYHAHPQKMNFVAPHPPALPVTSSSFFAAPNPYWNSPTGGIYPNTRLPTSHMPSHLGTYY
# Outline: as §1
# [5] = biological target: ELF1 (Homo sapiens, UniProt P32519 1-619); details: protein: recombinant; tags: N-terminal GST; dsDNA, one strand shown
# Outline: as §1
# [6] = biological target: T5, EHF (Homo sapiens, UniProt Q9NZC4 1-300); details: protein: recombinant; tags: N-terminal GST; dsDNA, one strand shown
# T5 sequence: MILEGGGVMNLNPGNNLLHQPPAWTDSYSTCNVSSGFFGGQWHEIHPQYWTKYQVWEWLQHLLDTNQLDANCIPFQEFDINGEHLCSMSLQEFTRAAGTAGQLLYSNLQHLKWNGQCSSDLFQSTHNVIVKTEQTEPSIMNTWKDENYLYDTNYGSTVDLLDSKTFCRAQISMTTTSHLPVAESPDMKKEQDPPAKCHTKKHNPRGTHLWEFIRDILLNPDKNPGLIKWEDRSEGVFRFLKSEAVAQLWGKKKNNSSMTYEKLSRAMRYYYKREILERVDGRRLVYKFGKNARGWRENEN
# Outline: as §1
# [7] = biological target: SPI1 (Homo sapiens, UniProt P17947 1-270); details: protein: recombinant; tags: N-terminal GST; dsDNA, one strand shown
# Outline: as §1
# [8] = biological target: SPIB (Homo sapiens, UniProt Q01892 1-262); details: protein: recombinant; tags: N-terminal GST; dsDNA, one strand shown
# Outline: as §1
# [9] = biological target: T6, ELK3 (Homo sapiens, UniProt P41970 1-407); details: protein: recombinant; tags: N-terminal GST; dsDNA, one strand shown
# T6 sequence: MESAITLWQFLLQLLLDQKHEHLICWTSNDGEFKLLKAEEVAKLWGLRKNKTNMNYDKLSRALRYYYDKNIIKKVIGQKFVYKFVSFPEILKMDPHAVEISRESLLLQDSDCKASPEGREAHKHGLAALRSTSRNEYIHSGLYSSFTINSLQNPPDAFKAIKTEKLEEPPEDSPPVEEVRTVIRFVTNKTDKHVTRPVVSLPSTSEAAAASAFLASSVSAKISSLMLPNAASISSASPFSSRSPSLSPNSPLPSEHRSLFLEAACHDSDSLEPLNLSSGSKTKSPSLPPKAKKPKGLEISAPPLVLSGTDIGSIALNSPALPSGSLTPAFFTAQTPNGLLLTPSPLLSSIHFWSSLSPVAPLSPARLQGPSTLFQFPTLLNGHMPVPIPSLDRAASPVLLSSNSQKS
# Outline: as §1
# [10] = biological target: T7, FEV (Homo sapiens, UniProt Q99581 1-238); details: protein: recombinant; tags: N-terminal GST; dsDNA, one strand shown
# T7 sequence: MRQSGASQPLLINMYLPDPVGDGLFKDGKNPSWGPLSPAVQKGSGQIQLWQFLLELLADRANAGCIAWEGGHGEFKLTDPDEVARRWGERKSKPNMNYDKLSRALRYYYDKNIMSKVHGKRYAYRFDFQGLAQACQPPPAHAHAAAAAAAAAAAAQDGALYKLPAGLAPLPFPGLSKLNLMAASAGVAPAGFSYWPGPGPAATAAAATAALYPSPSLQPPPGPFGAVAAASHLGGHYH
# Outline: as §1
# [11] = biological target: ETV5 (Homo sapiens, UniProt P41161 1-510); details: protein: recombinant; tags: N-terminal GST; dsDNA, one strand shown
# Outline: as §1
# [12] = biological target: HSF1 (Homo sapiens, UniProt Q00613 1-529); details: protein: recombinant; tags: N-terminal GST; chain copies: 3; dsDNA, one strand shown
# Outline: as §1
# [13] = biological target: T8, SPIC (Homo sapiens, UniProt Q8N5J4 1-248); details: protein: recombinant; tags: N-terminal GST; dsDNA, one strand shown
# T8 sequence: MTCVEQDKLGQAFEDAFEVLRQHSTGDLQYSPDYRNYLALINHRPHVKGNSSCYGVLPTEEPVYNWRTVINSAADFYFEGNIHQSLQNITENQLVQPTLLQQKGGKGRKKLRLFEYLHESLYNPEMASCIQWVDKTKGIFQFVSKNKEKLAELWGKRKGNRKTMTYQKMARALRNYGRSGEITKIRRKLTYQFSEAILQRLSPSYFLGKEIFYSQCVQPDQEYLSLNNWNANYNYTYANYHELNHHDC
# Outline: as §1
# [14] = biological target: ELF4 (Homo sapiens, UniProt Q99607 1-663); details: protein: recombinant; tags: N-terminal GST; dsDNA, one strand shown
# Outline: as §1
# [15] = biological target: T9, ELK4 (Homo sapiens, UniProt P28324-2 1-405); details: protein: recombinant; tags: N-terminal GST; dsDNA, one strand shown
# T9 sequence: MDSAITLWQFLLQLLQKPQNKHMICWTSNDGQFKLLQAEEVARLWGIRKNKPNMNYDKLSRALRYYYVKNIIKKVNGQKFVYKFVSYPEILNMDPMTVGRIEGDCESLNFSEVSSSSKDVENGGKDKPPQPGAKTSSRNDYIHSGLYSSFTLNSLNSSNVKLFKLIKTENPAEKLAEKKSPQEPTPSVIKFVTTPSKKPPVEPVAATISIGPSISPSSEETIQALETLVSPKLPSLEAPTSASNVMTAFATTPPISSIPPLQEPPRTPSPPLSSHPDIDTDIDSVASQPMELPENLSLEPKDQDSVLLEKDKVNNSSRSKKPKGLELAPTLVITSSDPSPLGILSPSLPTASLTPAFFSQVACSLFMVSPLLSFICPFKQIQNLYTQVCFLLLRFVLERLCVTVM
# Outline: as §1
# [16] = biological target: T10, ETV2 (Homo sapiens, UniProt O00321 1-342); details: protein: recombinant; tags: N-terminal GST; dsDNA, one strand shown
# T10 sequence: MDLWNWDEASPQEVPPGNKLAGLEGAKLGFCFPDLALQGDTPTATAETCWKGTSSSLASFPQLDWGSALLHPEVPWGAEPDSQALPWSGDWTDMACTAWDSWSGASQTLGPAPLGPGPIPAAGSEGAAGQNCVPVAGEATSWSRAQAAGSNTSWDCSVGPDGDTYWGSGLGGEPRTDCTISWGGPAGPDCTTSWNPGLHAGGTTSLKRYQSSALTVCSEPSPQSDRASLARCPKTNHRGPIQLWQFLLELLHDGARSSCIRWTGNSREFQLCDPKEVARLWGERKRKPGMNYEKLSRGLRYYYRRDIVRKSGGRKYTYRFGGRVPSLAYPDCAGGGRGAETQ
# Outline: as §1
# [17] = biological target: T11, ELF3 (Homo sapiens, UniProt P78545 1-371); details: protein: recombinant; tags: N-terminal GST; dsDNA, one strand shown
# T11 sequence: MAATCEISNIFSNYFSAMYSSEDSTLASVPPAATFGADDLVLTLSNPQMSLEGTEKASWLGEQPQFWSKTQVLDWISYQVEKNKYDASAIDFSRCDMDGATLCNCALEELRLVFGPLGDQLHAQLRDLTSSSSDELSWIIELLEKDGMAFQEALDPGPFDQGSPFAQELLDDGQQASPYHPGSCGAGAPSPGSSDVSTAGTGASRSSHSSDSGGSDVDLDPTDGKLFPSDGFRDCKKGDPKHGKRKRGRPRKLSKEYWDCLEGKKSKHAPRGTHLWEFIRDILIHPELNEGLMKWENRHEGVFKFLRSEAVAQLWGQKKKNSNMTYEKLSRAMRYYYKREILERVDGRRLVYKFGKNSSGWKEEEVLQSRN
# Outline: as §1
# [18] = biological target: CRX (Homo sapiens, UniProt O43186 1-299); details: protein: recombinant; tags: N-terminal GST; dsDNA, one strand shown
# Outline: as §1
# [19] = biological target: ETV1 (Homo sapiens, UniProt P50549 1-477); details: protein: recombinant; tags: N-terminal GST; dsDNA, one strand shown
# Outline: as §1
# HSF1, sequence (Q00613 whole entry): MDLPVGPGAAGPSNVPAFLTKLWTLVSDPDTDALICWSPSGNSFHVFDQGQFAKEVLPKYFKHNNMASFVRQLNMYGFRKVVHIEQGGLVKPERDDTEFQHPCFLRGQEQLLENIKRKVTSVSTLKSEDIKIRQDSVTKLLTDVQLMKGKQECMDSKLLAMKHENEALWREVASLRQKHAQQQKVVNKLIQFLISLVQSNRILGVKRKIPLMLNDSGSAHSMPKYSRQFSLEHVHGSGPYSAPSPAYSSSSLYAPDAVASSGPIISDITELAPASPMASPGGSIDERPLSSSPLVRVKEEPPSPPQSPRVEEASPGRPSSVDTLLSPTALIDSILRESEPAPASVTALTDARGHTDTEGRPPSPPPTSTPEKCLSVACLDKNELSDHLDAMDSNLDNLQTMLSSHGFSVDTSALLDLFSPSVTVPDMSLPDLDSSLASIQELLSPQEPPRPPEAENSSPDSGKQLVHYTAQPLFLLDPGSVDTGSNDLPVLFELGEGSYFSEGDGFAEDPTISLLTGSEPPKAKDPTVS
# ELF1, sequence (P32519 whole entry): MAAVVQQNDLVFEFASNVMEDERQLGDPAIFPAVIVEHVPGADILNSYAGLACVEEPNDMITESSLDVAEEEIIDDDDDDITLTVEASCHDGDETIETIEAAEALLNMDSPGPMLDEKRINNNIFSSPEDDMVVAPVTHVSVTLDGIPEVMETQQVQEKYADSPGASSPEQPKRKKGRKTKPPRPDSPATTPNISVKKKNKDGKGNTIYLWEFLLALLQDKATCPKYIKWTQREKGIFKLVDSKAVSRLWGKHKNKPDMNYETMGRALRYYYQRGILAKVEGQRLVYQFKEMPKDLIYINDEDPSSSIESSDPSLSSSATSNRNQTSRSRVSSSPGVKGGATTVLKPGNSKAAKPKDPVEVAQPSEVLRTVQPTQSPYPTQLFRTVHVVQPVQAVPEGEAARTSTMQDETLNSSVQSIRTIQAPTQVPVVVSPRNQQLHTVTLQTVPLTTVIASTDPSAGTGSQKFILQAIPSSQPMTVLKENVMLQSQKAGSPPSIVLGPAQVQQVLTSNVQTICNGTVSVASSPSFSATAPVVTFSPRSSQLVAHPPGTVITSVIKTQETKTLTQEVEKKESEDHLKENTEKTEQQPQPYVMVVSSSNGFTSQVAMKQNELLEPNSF
# ETV1, sequence (P50549 whole entry): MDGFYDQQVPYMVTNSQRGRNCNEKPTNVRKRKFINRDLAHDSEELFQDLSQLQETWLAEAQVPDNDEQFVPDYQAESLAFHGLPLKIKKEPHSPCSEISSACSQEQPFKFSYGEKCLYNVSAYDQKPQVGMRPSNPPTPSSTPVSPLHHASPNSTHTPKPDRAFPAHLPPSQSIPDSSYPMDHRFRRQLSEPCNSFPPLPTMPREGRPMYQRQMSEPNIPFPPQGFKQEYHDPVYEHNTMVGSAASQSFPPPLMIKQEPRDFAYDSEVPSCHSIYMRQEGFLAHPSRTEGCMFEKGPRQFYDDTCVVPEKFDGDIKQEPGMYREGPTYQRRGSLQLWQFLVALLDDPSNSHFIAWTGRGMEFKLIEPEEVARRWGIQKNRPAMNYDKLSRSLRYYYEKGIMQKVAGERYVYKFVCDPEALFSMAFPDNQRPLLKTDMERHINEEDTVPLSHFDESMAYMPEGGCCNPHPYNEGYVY
# SPIB, sequence (Q01892 whole entry): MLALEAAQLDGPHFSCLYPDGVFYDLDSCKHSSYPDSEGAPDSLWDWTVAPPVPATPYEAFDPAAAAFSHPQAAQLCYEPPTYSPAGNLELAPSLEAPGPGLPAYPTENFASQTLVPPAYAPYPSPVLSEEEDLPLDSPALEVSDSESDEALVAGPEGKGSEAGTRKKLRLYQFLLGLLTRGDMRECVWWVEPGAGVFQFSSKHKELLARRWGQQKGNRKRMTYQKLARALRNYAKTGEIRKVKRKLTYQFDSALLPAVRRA
# CRX, sequence (O43186 whole entry): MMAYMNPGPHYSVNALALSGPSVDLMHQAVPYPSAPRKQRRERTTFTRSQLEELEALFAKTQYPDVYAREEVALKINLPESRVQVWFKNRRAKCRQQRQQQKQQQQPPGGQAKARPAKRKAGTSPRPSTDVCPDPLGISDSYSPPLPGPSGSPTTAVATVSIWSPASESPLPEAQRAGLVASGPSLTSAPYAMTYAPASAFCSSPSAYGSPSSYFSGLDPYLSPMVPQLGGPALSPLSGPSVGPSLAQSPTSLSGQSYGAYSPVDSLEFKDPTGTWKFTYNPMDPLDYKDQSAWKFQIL
# ELF4, sequence (Q99607 whole entry): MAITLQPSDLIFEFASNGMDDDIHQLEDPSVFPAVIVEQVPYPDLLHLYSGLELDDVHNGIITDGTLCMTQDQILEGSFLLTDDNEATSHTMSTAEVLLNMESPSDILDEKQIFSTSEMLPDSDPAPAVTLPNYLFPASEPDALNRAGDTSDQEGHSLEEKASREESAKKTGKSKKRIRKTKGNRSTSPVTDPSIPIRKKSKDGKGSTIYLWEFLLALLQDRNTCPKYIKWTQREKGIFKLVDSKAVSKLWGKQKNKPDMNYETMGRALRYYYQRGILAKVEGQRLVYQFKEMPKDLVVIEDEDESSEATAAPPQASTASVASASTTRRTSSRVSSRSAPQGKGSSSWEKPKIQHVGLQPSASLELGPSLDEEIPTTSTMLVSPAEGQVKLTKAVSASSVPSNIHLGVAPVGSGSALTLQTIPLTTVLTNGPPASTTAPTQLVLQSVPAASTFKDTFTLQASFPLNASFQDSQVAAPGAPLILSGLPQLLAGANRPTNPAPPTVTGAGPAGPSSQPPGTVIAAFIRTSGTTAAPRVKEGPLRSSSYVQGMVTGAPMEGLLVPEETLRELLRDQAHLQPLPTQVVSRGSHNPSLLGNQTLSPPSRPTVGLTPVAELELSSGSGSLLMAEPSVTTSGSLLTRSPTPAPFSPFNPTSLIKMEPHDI
# ETV5, sequence (P41161 whole entry): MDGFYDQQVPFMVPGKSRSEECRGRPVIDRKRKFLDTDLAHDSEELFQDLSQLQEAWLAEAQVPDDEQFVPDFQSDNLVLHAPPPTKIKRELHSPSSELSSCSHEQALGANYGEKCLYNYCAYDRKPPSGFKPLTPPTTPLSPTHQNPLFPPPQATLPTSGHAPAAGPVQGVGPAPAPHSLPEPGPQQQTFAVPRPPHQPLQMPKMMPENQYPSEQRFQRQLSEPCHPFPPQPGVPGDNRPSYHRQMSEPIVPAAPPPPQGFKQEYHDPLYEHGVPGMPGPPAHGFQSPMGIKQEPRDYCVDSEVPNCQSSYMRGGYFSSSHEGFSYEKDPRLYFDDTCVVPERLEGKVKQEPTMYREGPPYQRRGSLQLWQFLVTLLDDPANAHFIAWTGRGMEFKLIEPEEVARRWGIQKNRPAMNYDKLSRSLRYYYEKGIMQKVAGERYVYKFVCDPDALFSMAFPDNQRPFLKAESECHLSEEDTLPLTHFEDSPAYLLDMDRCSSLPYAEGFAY
sequence,measurement,setting,value
ATGAAA,binding signal,[1],"1.11 fold enrichment (6-mer frequency, TF over GST control)"
same,binding signal,[2],"1.17 fold enrichment (6-mer frequency, TF over GST control)"
same,binding signal,[3],"1.16 fold enrichment (6-mer frequency, TF over GST control)"
same,binding signal,[4],"1.17 fold enrichment (6-mer frequency, TF over GST control)"
same,binding signal,[5],"1.2 fold enrichment (6-mer frequency, TF over GST control)"
same,binding signal,[6],"1.16 fold enrichment (6-mer frequency, TF over GST control)"
same,binding signal,[7],"1.2 fold enrichment (6-mer frequency, TF over GST control)"
same,binding signal,[8],"1.15 fold enrichment (6-mer frequency, TF over GST control)"
same,binding signal,[9],"1.06 fold enrichment (6-mer frequency, TF over GST control)"
same,binding signal,[10],"1.13 fold enrichment (6-mer frequency, TF over GST control)"
same,binding signal,[11],"1.12 fold enrichment (6-mer frequency, TF over GST control)"
same,binding signal,[12],"1.16 fold enrichment (6-mer frequency, TF over GST control)"
same,binding signal,[13],"1.24 fold enrichment (6-mer frequency, TF over GST control)"
same,binding signal,[14],"1.2 fold enrichment (6-mer frequency, TF over GST control)"
same,binding signal,[15],"1.21 fold enrichment (6-mer frequency, TF over GST control)"
same,binding signal,[16],"1.15 fold enrichment (6-mer frequency, TF over GST control)"
same,binding signal,[17],"1.19 fold enrichment (6-mer frequency, TF over GST control)"
same,binding signal,[18],"1.08 fold enrichment (6-mer frequency, TF over GST control)"
same,binding signal,[19],"1.2 fold enrichment (6-mer frequency, TF over GST control)"
